The results in this text go back to PubChem BioAssay.

The source made the active and inactive calls.

Assay [1] relates to Plasmodium falciparum Sir2 (PF13_0152, Sir2A). Kind of assay: Plasmodium falciparum Sir2A binding compounds – biochemical, small-molecule microarray, 635 nm fluorescence, primary screen (AID 1098).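 Note: score merges spot fluorescence intensity with its signal-to-noise ratio.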 The settings on record: fluorescence 635 nm, higher = more signal.
Assay [2] in a line: probe aDKK1 binding to arrayed compounds – biochemical, biotinylated probe, 635/667 nm fluorescence, primary screen (AID 1099).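 Note: score merges 667nm spot fluorescence with signal to noise across triplicate slides.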 The settings on record: small-molecule microarray, higher = more signal.
The nature of assay [3]: probe aCHRDL2 binding to arrayed compounds – biochemical, biotinylated probe, 635/667 nm fluorescence, primary screen (AID 1100). The following applies: small-molecule microarray, higher = more signal.
A short description of assay [4]: change in splice reporter luminescence, either direction, cell-based, HEK293, spliceosome inhibition project, primary screen (AID 1101).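 Note: HEK293 cells carrying a splicing-competent luciferase reporter gene; test concentration not given here.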 The following applies: HEK293 splicing luciferase reporter, 24 h, higher = more signal, called active from +8 up or from −8 down.
The target of assay [5] is Fibroblast growth factor 10 (Homo sapiens) (UniProt O15520). Nature of the assay: compounds binding fibroblast growth factor 10 – biochemical, small-molecule microarray, 635 nm fluorescence, primary screen (AID 1102). The following applies: FGF10 binding, fluorescence 635 nm, higher = more signal.
Assay [6] relates to glycogen synthase kinase-3 (GSK3A per assay name; protocol says GSK3B). Nature of the assay: compounds binding glycogen synthase kinase-3 – biochemical, small-molecule microarray, 635 nm fluorescence, GSK3A, primary screen (AID 1103). Note: the record names both GSK3A and GSK3B. The settings on record: fluorescence 635 nm, higher = more signal.
The target in assay [7] is Epidermal growth factor receptor (Homo sapiens) (UniProt P00533). Nature of the assay: compounds binding epidermal growth factor receptor – biochemical, small-molecule microarray, 635 nm fluorescence, primary screen (AID 1104).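 Note: score merges 667 nm emission intensity with spot signal to noise over triplicate slides.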 The settings on record: EGFR binding, higher = more signal.
In assay [8] the target is Follistatin-related protein 3 (Homo sapiens) (UniProt O95633). Kind of assay: compounds binding follistatin-related protein 3 – biochemical, small-molecule microarray, 635 nm fluorescence, primary screen (AID 1105).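 Note: score merges emission near 667 nm and signal to noise per printed spot across three slides.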 The following applies: FSTL3 binding, higher = more signal.
Assay [9] deals with Dickkopf-related protein 1 (Homo sapiens) (UniProt O94907). Kind of assay: small molecules binding DKK1 protein – biochemical, small-molecule microarray, 635 nm fluorescence scan, primary screen (AID 1106).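 Note: score merges emission near 667 nm with signal to noise over three replicate slides.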 The following applies: higher = more signal.
Assay [10] relates to Inhibin beta A chain (activin A). Kind of assay: small molecules binding activin A – biochemical, small-molecule microarray, 635 nm fluorescence scan, primary screen (AID 1107).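 Note: mouse activin A protein probed at 4.33 µg/mL on printed slides; score merges bound-protein fluorescence near 667 nm with spot signal-to-noise.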 The settings on record: INHBA, higher = more signal.
In assay [11] the test system is Human papillomavirus type 1a protein E7 (residues 44-93). Kind of assay: small molecules binding HPV E7 44-93 – biochemical, small-molecule microarray, residues 44-93, 635 nm fluorescence, primary screen (AID 1108).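 Note: E7 fragment applied at 1 µg/mL in TBST for 1 h at 4 C; score combines spot fluorescence with its signal to noise ratio.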 The settings on record: fluorescence 635 nm, higher = more signal.
Assay [12] in a line: hepatitis C replication reporter changes, two-sided – Huh7 cells, luciferase reporter, HCV replication inhibitor project, primary screen (AID 1109).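 Note: huh7 hepatoma cells harbouring a luciferase neomycin HCV replicon reporter; luciferase luminescence as measure of HCV replicon replication; test concentration not given here.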 The following applies: Huh7 HCV replicon luciferase reporter, 48 h; higher = more signal.
Assay [13] concerns the target Left-right determination factor 2 (Homo sapiens) (UniProt O00292). Kind of assay: small molecules binding LEFTY2 protein – biochemical, small-molecule microarray, 635 nm fluorescence scan, primary screen (AID 1110). The following applies: higher = more signal.
Assay [14] addresses Calmodulin-1 (Homo sapiens) (UniProt P0DP23). Nature of the assay: small molecules binding calmodulin-1 with EGTA – biochemical, small-molecule microarray, Cy5-labelled CALM1, profiling panel (AID 1111).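 Note: labelled calmodulin applied in Tris saline Tween buffer holding calcium plus EGTA and DTT.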 The settings on record: Cy5-CALM1 binding fluorescence, higher = more signal.
Assay [15] shares this target. Nature of the assay: small molecules binding Ca-loaded calmodulin-1 – biochemical, small-molecule microarray, Cy5-labelled CALM1, plus calcium, artefact control for SMM control-protein annotation, profiling panel (AID 1112).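 Note: score merges spot fluorescence with signal to noise from triplicate slides.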 The settings on record: Cy5-CALM1 binding fluorescence, higher = more signal.
Assay [16] in a line: probe aWnt5a binding to arrayed compounds – biochemical, biotinylated probe, 635/667 nm fluorescence, primary screen (AID 1113).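 Note: score merges 667 nm fluorescence intensity with signal-to-noise per printed feature.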 The following applies: small-molecule microarray, higher = more signal.
Assay [17] is described as follows: probe aShh binding to arrayed compounds – biochemical, biotinylated probe, 635/667 nm fluorescence, primary screen (AID 1114).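 Note: probe is biotin-labelled aShh protein from a stem cell growth factor screen; measures binding of labelled protein to compounds printed on the slide; score merges feature fluorescence at 667 nm with signal-to-noise.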 The following applies: small-molecule microarray, higher = more signal.
The nature of assay [18]: probe aNog binding to arrayed compounds – biochemical, biotinylated probe, 635/667 nm fluorescence, primary screen (AID 1115).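 Note: probe is biotinylated aNog protein used at 0.15 µg/mL for 1 h at 4 C; z-score combines 667 nm fluorescence of each spot with its signal to noise.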 The settings on record: small-molecule microarray, higher = more signal.
Assay [19] addresses Torsin-1A-interacting protein 1 (Homo sapiens) (UniProt Q5JTV8). Kind of assay: compound microarray binding of lysate hLAP1 – cell lysate, small-molecule microarray, COS7 lysate, 635/667 nm fluorescence, primary screen (AID 1116). The settings on record: 635 nm fluorescence, higher = more signal.
Assay [20] addresses Alpha-bungarotoxin (Bungarus multicinctus) (UniProt P60615). Nature of the assay: compounds binding labelled alpha-BTX control protein – biochemical, small-molecule microarray, Alexa647 label, 635/667 nm fluorescence, artefact control for SMM control protein annotation, profiling panel (AID 1117). The settings on record: alpha-BTX-A647 binding fluorescence, higher = more signal.

Sequence of Alpha-bungarotoxin (Bungarus multicinctus) (P60615 whole entry, looked up): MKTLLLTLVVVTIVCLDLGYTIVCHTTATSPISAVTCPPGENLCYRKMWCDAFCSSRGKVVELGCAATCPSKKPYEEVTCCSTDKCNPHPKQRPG
Sequence of Torsin-1A-interacting protein 1 (Homo sapiens) (Q5JTV8 whole entry, looked up): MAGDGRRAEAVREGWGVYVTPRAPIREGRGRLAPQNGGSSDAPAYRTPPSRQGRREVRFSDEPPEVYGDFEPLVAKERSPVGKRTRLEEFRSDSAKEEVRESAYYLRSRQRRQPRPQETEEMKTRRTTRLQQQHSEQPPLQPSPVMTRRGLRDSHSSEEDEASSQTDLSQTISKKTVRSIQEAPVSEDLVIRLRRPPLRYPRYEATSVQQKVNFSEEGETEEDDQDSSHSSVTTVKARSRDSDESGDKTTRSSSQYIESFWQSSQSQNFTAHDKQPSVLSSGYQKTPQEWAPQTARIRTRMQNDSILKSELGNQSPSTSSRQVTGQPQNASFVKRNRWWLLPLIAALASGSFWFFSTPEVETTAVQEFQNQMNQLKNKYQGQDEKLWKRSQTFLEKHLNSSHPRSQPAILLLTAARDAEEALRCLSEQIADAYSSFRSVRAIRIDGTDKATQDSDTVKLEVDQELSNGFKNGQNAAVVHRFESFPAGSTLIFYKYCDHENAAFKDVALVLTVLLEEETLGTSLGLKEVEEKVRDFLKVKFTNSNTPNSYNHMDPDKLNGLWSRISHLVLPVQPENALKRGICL
Sequence of Dickkopf-related protein 1 (Homo sapiens) (O94907 whole entry, looked up): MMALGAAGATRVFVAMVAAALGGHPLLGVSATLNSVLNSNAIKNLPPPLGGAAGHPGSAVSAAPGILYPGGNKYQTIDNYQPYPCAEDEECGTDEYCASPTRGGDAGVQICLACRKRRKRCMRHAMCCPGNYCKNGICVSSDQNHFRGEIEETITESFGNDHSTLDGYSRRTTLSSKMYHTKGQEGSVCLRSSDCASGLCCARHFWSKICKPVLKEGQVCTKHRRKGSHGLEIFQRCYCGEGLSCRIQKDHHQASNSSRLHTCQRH
Sequence of Left-right determination factor 2 (Homo sapiens) (O00292 whole entry, looked up): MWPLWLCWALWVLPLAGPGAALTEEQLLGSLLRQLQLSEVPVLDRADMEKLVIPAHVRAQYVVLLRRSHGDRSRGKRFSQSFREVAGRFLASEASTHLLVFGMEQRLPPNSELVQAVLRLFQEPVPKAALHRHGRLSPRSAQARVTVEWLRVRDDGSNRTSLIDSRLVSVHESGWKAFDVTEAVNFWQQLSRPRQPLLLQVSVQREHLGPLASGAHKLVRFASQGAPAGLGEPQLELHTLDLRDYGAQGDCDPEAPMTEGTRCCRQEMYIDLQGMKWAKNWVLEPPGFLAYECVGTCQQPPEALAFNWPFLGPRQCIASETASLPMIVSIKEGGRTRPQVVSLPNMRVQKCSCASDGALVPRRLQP
Sequence of Fibroblast growth factor 10 (Homo sapiens) (O15520 whole entry, looked up): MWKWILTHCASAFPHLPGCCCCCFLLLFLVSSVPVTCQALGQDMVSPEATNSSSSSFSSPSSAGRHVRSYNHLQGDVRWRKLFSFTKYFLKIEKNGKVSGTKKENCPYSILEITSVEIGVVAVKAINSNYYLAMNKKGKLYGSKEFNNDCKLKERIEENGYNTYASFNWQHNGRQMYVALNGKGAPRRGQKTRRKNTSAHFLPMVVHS
Sequence of Follistatin-related protein 3 (Homo sapiens) (O95633 whole entry, looked up): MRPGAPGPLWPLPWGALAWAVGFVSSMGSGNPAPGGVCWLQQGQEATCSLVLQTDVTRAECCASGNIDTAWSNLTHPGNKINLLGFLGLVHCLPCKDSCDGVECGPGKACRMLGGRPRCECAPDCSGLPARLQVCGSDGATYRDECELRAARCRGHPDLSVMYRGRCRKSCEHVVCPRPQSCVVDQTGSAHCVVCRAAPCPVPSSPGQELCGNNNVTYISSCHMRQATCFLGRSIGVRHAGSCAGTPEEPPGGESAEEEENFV
Sequence of Epidermal growth factor receptor (Homo sapiens) (P00533 whole entry, looked up): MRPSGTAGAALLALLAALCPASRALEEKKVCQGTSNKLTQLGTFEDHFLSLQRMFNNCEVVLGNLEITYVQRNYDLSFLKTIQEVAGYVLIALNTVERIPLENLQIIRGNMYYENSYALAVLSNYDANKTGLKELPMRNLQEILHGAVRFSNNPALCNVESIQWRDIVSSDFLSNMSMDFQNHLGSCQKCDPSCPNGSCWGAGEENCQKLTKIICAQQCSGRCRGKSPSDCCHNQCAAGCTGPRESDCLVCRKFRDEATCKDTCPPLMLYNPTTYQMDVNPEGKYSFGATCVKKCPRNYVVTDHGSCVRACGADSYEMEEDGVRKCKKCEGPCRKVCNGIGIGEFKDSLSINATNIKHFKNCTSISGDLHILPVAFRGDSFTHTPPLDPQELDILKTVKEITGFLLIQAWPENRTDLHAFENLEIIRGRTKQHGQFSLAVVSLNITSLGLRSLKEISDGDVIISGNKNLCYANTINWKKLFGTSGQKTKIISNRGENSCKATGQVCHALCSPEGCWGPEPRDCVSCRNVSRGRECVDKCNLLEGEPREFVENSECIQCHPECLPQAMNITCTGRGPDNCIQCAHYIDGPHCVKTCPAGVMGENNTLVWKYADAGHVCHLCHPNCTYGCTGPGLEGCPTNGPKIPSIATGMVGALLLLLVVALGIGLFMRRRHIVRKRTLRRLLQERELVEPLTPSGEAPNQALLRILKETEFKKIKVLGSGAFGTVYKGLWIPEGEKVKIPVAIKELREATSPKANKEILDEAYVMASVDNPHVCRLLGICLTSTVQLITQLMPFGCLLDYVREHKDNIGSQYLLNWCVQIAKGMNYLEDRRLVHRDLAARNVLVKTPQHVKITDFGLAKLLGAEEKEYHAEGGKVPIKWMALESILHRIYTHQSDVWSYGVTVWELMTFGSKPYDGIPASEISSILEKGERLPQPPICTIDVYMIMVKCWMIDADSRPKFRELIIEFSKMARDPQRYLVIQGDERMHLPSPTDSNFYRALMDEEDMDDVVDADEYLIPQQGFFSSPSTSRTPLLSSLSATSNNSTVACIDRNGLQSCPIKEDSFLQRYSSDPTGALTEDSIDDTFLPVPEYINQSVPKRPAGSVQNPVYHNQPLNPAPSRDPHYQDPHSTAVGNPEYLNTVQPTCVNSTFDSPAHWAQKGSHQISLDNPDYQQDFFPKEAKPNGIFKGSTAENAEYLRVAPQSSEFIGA

As to `O=C1c2ccccc2[C@@]2(Cc3ccccc3N(C3CC3)C2=O)[C@H](c2ccc(CO)cc2)N1C1CCCCC1`, the composite z-score in assay [1] is -1.5; in assay [2] it was 0.16; in assay [3], 0.615; in assay [5], -0.364; in [6], -0.492; in assay [7], -0.412. For the same compound, the composite z-score is -0.558 in [8]; -0.526 in assay [9]; 0.5 in assay [10]; 0.0731 in [11]; -0.825 in assay [13]; 0.0762 in assay [14]. Besides, the composite z-score is 0.347 in assay [15]; -0.096 in [16]; 0.107 in [17]; -0.0165 in assay [18]; -0.502 in [19]; 0.233 in assay [20]. In addition, the z-score was -0.402 (inactive) in assay [4] and 0.056 in [12].

Regarding `CC1CC/C=C\[C@H]2OC34C=CCN(C(C)C)C(=O)[C@H]3N(CCCCCO)C(=O)[C@@H]4C2C(=O)O1` (stereo not given in full), the composite z-score was 0.382 in assay [1]; -0.0733 in [2]; 0.655 in [3]; -0.82 in assay [5]; -0.609 in assay [6]; -1.4 in [7]. Moreover, the composite z-score was -1.05 in assay [8]; -1.73 in assay [9]; -0.15 in assay [10]; -0.806 in [11]; -2.15 in [13]; -0.329 in [14]. Besides, the composite z-score in [15] is 0.446; in [16], -0.178; in [17], -0.206; in assay [18], 0.179; in assay [19], -0.753; in assay [20] it was -1.36. The z-score is -0.356 (inactive) in [4] and 0.205 in assay [12].

In the case of `C[C@H]1C2=C3C(CC[C@H]4C(OCc5ccc(F)cc5C(F)(F)F)OC[C@](C)([C@@H]34)N(C(=O)OC(C)(C)C)C2)C2COC(=O)OCC21` (stereo not given in full), the composite z-score in assay [1] was found to be 0.0559; in [2], 0.457; in assay [3] it was 1.28; in assay [5], 0.0151; in assay [6], 0.987; in assay [7], 0.0472. For the same compound, the composite z-score in assay [8] is 0.768; in assay [9] it was -0.648; in [10], 0.572; in assay [11] it was 1.35; in [13], -0.431; in assay [14], 2.39. The composite z-score was 1.06 in assay [15]; 0.0232 in [16]; 0.26 in assay [17]; -0.701 in assay [18]; 0.908 in assay [19]; 0.771 in assay [20]. For the same compound, the z-score in assay [4] is -0.848 (inactive); in [12], -1.84.

For `C[C@]1(C(=O)NCCN2CCOCC2)c2ccccc2C(=O)N(Cc2ccc(OC(F)(F)F)cc2)[C@H]1c1ccc(CO)cc1`, the composite z-score was 0.654 in assay [1]; -0.103 in assay [2]; 0.604 in assay [3]; -0.564 in [5]; -0.254 in assay [6]; -1.39 in assay [7]. The composite z-score was -0.381 in [8]; -1.33 in assay [9]; -0.017 in assay [10]; 1.44 in assay [11]; -1.24 in assay [13]; 0.084 in [14]. The composite z-score in assay [15] was -0.0325; in assay [16], -0.252; in assay [17], -0.503; in [18] it was -0.313; in [19], 0.836; in assay [20] it was 0.396. Also, the z-score in assay [4] was 0.396 (inactive); in assay [12] it was -0.705.

As to `C=CCC(OC(C)=O)[C@@H]1[C@@H](N(Cc2cc3ccccc3o2)C(=O)c2ccc(C)cc2)c2cc(OCCCO)ccc2N1C(=O)Cc1ccc2ccccc2c1` (stereo not given in full), the composite z-score in [1] was -0.45; in assay [2], 0.258; in assay [3] it was 0.43; in assay [5] it was -0.204; in assay [6], -0.822; in assay [7] it was -0.0197. Further, the composite z-score in assay [8] was -0.32; in assay [9], 0.182; in [10], 1.2; in assay [11] it was -0.494; in assay [13], 0.081; in assay [14], -0.0956. Moreover, the composite z-score was -0.147 in assay [15]; 0.103 in assay [16]; -0.13 in [17]; -0.322 in [18]; 0.102 in assay [19]; -0.319 in [20]. Also, the values for the z-score in assay [4] and in assay [12] were -0.793 (inactive) and -0.185, respectively.

As for `C[C@]1(C(=O)NC2CC2)c2ccccc2C(=O)N(Cc2ccc(OC(F)(F)F)cc2)[C@H]1c1ccc(CO)cc1`, the composite z-score is -0.419 in assay [1]; -0.0414 in [2]; 0.755 in assay [3]; -0.326 in assay [5]; -0.0882 in assay [6]; -0.617 in [7]. In addition, the composite z-score in assay [8] is -0.409; in assay [9], -0.758; in [10], 0.781; in assay [11], -0.633; in [13], -1.07; in assay [14], -0.42. Also, the composite z-score in assay [15] was 0.479; in assay [16] it was -0.0792; in assay [17] it was -0.0243; in assay [18], 0.625; in [19], 0.297; in assay [20] it was 0.585. The z-score is 0.765 (inactive) in assay [4] and -0.144 in assay [12].

Consider `CCOC(=CC(=O)OC)CC(O)c1cccc(Cl)c1` (stereo not given), for which the composite z-score in assay [1] is 0.971; in assay [2], -0.132; in assay [3] it was 0.445; in [5] it was -0.617; in assay [6] it was 0.982; in assay [7], -0.779. The composite z-score in assay [8] is -0.151; in assay [9] it was -1.3; in assay [10], -0.297; in assay [11], 1.11; in [13] it was -0.796; in assay [14] it was -0.265. Also, the composite z-score in assay [15] was 0.486; in [16], -0.0685; in assay [17] it was -0.156; in [18], -0.527; in [19] it was 1.36; in assay [20] it was -0.259. The z-score in [4] was -1.02 (inactive); in assay [12], -2.17.

On to `COC(=O)[C@@]1(Cc2ccccc2)[C@H]2c3cc(C(=O)N4CCCC4)n(C[C@H](O)CO)c3C[C@H]2CN1C(=O)c1ccccc1`, for which the composite z-score was 1.06 in assay [1]; 0.571 in [2]; 1.01 in [3]; -0.209 in assay [5]; -0.0288 in [6]; -0.455 in assay [7]. Besides, the composite z-score is 0.0783 in assay [8]; -1.11 in [9]; 0.956 in assay [10]; 0.391 in assay [11]; -0.43 in [13]; 2.06 in assay [14]. The composite z-score was 0.142 in assay [15]; -0.124 in [16]; -0.316 in assay [17]; -0.107 in [18]; 2.96 in assay [19]; -0.187 in assay [20]. Also, the z-score was 0.797 (inactive) in assay [4] and -0.925 in assay [12].
